Test results taken from the supplement of paper PMC3545927.
The list shows a part of the results. The hit rate among all sequences tested is not known here.

Biological target: furin, P09958
Assay: furin cleavage Z-score vs untreated control; higher = more cleavage, active = 3.5 or more, inactive = 1 or less, 8 variable residues between constant flanks
How it was run: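 The cleavage Z-score was derived for purified furin acting on 8-mer peptides held on magnetic beads and fused to a cDNA oligonucleotide. Digests lasted 7.5, 15 or 30 min at 1:10 enzyme:substrate in 50 mM HEPES pH 7.5 with CaCl2 and NaCl. Sequencing counts of released DNA, log-transformed against furin-free reactions, were lowess-adjusted and scaled by median absolute deviation.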

furin, P09958, sequence (P09958 whole entry): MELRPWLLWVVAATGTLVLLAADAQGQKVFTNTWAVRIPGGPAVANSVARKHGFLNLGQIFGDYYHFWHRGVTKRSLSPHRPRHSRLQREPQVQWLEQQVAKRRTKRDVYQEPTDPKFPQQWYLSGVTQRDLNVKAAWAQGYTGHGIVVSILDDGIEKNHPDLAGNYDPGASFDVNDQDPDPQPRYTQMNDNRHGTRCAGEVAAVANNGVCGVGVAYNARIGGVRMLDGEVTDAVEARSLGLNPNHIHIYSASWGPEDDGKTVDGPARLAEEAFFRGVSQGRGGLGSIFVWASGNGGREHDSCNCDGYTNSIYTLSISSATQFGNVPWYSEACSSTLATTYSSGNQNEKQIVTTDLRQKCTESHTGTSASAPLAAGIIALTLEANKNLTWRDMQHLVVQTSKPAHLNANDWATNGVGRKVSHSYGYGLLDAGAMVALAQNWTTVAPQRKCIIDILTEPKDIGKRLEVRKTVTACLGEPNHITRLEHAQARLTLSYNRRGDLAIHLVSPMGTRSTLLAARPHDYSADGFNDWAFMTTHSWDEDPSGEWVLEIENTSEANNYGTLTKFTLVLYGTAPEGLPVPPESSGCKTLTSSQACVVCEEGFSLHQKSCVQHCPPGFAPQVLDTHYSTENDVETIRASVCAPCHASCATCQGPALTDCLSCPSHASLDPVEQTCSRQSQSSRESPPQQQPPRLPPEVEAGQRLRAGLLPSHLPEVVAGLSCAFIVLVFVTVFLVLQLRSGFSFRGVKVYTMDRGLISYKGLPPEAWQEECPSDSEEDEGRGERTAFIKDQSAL

| Sequence | furin cleavage Z-score (7.5 min) | furin cleavage Z-score (15 min) | furin cleavage Z-score (30 min) |
| --- | --- | --- | --- |
| CAPQGDAAQKAGNASASA [NG3] | -0.23 (inactive) | -2.31 (inactive) | 0.729 (inactive) |
| CAVRVLEDGVAGNASASA [HC238] | -0.328 (inactive) | -0.295 (inactive) | 0.54 (inactive) |
| CARGKRSLDGAGNASASA [FS-2018] | 10.4 (active) | 10.4 (active) | 8.84 (active) |
| CARSFRSGDGAGNASASA [FS-2086] | 0.521 (inactive) | -1.18 (inactive) | 0.00797 (inactive) |
| CARGKRHLQGAGNASASA [FS-2671] | 8.58 (active) | 8.16 (active) | 8.59 (active) |
| CARGSRPSWGAGNASASA [HC211] | -1.28 (inactive) | -0.0322 (inactive) | -1.24 (inactive) |
| CAEVPCHQPSAGNASASA [HC2382] | 0.495 (inactive) | -0.572 (inactive) | 1.13 |
| CAFLADGGCSAGNASASA [HC810] | -0.0827 (inactive) | -0.994 (inactive) | -0.4 (inactive) |
| CAVVCCKMSYAGNASASA [HC111] | 2.65 | 1.75 | 0.575 (inactive) |
| CAHRGVTKRSAGNASASA [FS-1593] | 6.75 (active) | 7.15 (active) | 6.87 (active) |
| CAGRSRPDRSAGNASASA [FS-533] | 5.97 (active) | 7.05 (active) | 7.1 (active) |
| CAYKSRTKRSAGNASASA [FS-1581] | 12.8 (active) | 13.7 (active) | 8.1 (active) |
| CAGRSRTKRSAGNASASA [FS-1332] | 10.4 (active) | 9.78 (active) | 7.49 (active) |
| CAFCVQPEKGAGNASASA [HC1443] | -1.06 (inactive) | -0.187 (inactive) | 0.825 (inactive) |
| CAVVTCSMSYAGNASASA [HC2038] | 0.204 (inactive) | -0.0386 (inactive) | -0.133 (inactive) |
| CASTPCSNHLAGNASASA [HC2541] | 0.901 (inactive) | 1.16 | 0.705 (inactive) |
| CASHQRTKRSAGNASASA [FS-1165] | 8.79 (active) | 9.17 (active) | 6.69 (active) |

| Sequence | furin cleavage Z-score (7.5 min) | furin cleavage Z-score (15 min) | furin cleavage Z-score (30 min) |
| --- | --- | --- | --- |
| CAAKHRTKRSAGNASASA [FS-746] | 14.6 (active) | 14.7 (active) | 10.8 (active) |
| CAKKQETKRSAGNASASA [FS-675] | -0.996 (inactive) | 0.0553 (inactive) | 0.952 (inactive) |
| CAHRGPARRSAGNASASA [FS-1533] | 2.51 | 2.95 | 4.27 (active) |
| CAEVPCHRPNAGNASASA [HC2421] | -0.123 (inactive) | 0.813 (inactive) | 1.61 |
| CAVVCPSMSYAGNASASA [HC100] | -0.389 (inactive) | 0.782 (inactive) | 1.57 |
| CAHAWRSRRSAGNASASA [FS-1629] | 10.5 (active) | 8.73 (active) | 8.99 (active) |
| CAEQWRSRRSAGNASASA [FS-993] | 10.6 (active) | 9.84 (active) | 7.38 (active) |
| CAEQIRQDRSAGNASASA [FS-1453] | -0.0806 (inactive) | 0.259 (inactive) | 0.047 (inactive) |
| CAGPSRQNRGAGNASASA [FS-1330] | -0.197 (inactive) | -0.893 (inactive) | -0.697 (inactive) |
| CAGVSRSCRAAGNASASA [FS-1005] | 3.78 (active) | 4.22 (active) | 5.16 (active) |
| CARGRRSPHTAGNASASA [FS-3252] | 7.13 (active) | 8.09 (active) | 6.93 (active) |
| CAGPGRPYRAAGNASASA [FS-784] | -0.745 (inactive) | 0.68 (inactive) | 0.71 (inactive) |
| CARGRKSPSKAGNASASA [FS-2673] | -0.571 (inactive) | -0.51 (inactive) | -0.0739 (inactive) |
| CARGRRKTGEAGNASASA [FS-3251] | -0.45 (inactive) | -1.86 (inactive) | 0.0435 (inactive) |
| CARGRRDFPEAGNASASA [FS-2021] | 1.74 | 3.62 (active) | 3.22 |
| CAGARRSVIGAGNASASA [FS-1983] | -0.924 (inactive) | 0.507 (inactive) | -0.671 (inactive) |
| CAGARRSRRAAGNASASA [FS-422] | 7.16 (active) | 6.59 (active) | 5.19 (active) |
